Experimental data reported in PubChem BioAssay (Tox21).
Values joined by “and” are separate entries in the source; they are usually repeats but may differ in a detail not shown here. Equal values may be shown once. Records with an inconclusive call do not appear. A structure can be active in one record and inactive in another. Active and inactive are the calls of the source. Unless noted, calls come from the whole dose curve.

Experiments:
[1] = Nuclear factor erythroid 2-related factor 2/antioxidant responsive element (Nrf2/ARE) small molecule agonists: qHTS cell viability counter screen in human keratinocytes (AID 1919968; active = well fitted cell-killing curve with a large enough effect in the repeat runs; note: nearly all actives have a fitted effect of over 55% in size; note: potency is the fitted concentration of half-maximal effect)
In short: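 Cytotoxicity was multiplexed with the Nrf2/ARE luciferase assay in the same wells. Stably transfected HaCaT keratinocytes were treated with test compounds for 23 h at 37 C. Cell viability was then measured by CellTiter-Fluor fluorescence.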

[2] = Nuclear factor erythroid 2-related factor 2/antioxidant responsive element (Nrf2/ARE) small molecule agonists: luciferase reporter gene qHTS assay in human keratinocytes (AID 1919969); note: nearly all actives have a fitted effect of over 35% in size; note: potency is the fitted concentration of half-maximal effect
[3] = target: Gonadotropin-releasing hormone receptor (Homo sapiens) (UniProt P30968); test: Human gonadotropin-releasing hormone receptor (GnRHR) small molecule agonists, calcium flux assay in GnRHR-HEK293 cells (AID 1920063); note: nearly all actives have a fitted effect of over 35% in size
In short: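 Agonist activity was measured as intracellular calcium flux in HEK293 cells engineered to stably express human GnRHR. After dye loading for 1 hour at 37 C, compounds in DMSO were added and fluorescence was followed for 3 minutes.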

[4] = G protein-coupled receptor (GPCR) small molecule agonists, calcium flux assay: HEK293 wild type cell line counter screen (AID 1920065)
In short: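 Seed cells, incubate 18 h (37 C, 5% CO2); add calcium dye, 1 h at 37 C; pin-transfer compounds, ATP control or DMSO; read fluorescence 480/540 nm each second for 3 min.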

[5] = p53 small molecule agonists, cell-based qHTS assay with human liver microsomes (AID 1963577);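 note: p53 response element beta-lactamase reporter cells with liver microsomes plus NADPH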
In short: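 Steps: plate p53RE-bla cells, incubate 5 h at 37 C; add compound in DMSO; add microsomes (0.5 mg/mL final) and NADPH (0.5 mg/mL final); incubate 16 h at 37 C; add LiveBLAzer, 2 h RT; read fluorescence.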

[6] = p53 small molecule agonists, cell-based qHTS assay with rat liver microsomes (AID 1963578)
In short: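 Metabolic activation is supplied by rat liver microsomes with NADPH (each 0.5 mg/mL final). p53RE-bla cells incubate with compound 16 h at 37 C; reporter activity is measured by LiveBLAzer fluorescence.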

[7] = p53 small molecule agonists, cell-based qHTS assay with rat liver microsomes: qHTS cell viability counter screen (AID 1963580); note: nearly all actives have a fitted effect of over 45% in size
In short: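 Luminescent ATP readout (CellTiter-Glo, 30 min at room temperature) reports viability of p53RE-bla HCT-116 cells after 16 h at 37 C with test compounds under metabolic activation by rat liver microsomes and NADPH at 0.5 mg/mL final each.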

[8] = p53 small molecule agonists, cell-based qHTS assay: qHTS cell viability counter screen (AID 1963581); note: nearly all actives have a fitted effect of over 45% in size; note: potency is the fitted concentration of half-maximal effect
In short: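 Viability was counter-screened in parallel with the p53 agonist reporter by measuring intracellular ATP luminescence in the same HCT-116 p53RE-bla wells after 16 h compound treatment at 37 C.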

[9] = p53 small molecule agonists, cell-based qHTS assay (AID 1963582; active = well fitted activation curve with a large enough effect in the signal ratio in the repeat runs, not every such curve was filed as active; the % refers to the signal ratio)
In short: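 Cells carrying a p53-responsive bla reporter are treated with test compounds for 16 h at 37 C; beta-lactamase activity is then detected with LiveBLAzer B/G FRET substrate after 2 h at room temperature.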

[10] = target: 5-hydroxytryptamine receptor 2A (Homo sapiens) (UniProt P28223); test: 5-hydroxytryptamine receptor 2A (HTR2A) small molecule antagonists, cell-based qHTS assay (AID 1963586); note: nearly all actives have a fitted effect of over 45% in size
In short: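 CHO cells stably expressing human HTR2A were plated for 18 h at 37 C, then loaded with calcium dye for 1 h. Compounds were preincubated 5 min at room temperature before DOI (4 nM solution) was added. Kinetic fluorescence was read for 3 min.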

[11] = target: 5-hydroxytryptamine receptor 2A (Homo sapiens) (UniProt P28223); test: 5-hydroxytryptamine receptor 2A (HTR2A) small molecule agonists, cell-based qHTS assay (AID 1963587); note: nearly all actives have a fitted effect of over 30% in size
In short: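 HTR2A-CHO cells, plated 18 h at 37 C/5% CO2, dye-loaded 1 h at 37 C; compounds in DMSO added by pin tool (agonist mode). Intracellular calcium flux read as kinetic fluorescence on FDSS over 2 min at 1 s intervals.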

[12] = target: Muscarinic acetylcholine receptor M1 (Homo sapiens) (UniProt P11229); test: Cholinergic receptor muscarinic 1 (CHRM1) small molecule agonists, cell-based qHTS assay (AID 1963589); note: nearly all actives have a fitted effect of over 35% in size
In short: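 Cells were plated and incubated 18 h at 37 C/5% CO2, loaded with calcium dye for 1 h at 37 C, then treated with compounds in DMSO. Fluorescence was recorded kinetically at 1 sec intervals.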

[13] = cAMP Responsive Elements (CRE) small molecule agonists, cell-based qHTS assay (AID 1963590)
In short: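 Cells carrying a CRE-driven beta-lactamase reporter (HEK 293T) are seeded, incubated overnight (18 h), and treated with test compounds for 3 h at 37 C; reporter activity is then detected with a FRET substrate after 2 h at room temperature.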

[14] = cAMP Responsive Elements (CRE) small molecule antagonists, cell-based qHTS assay (AID 1963591; active = well fitted inhibition curve with a large enough effect in the signal ratio in the repeat runs, not every such curve was filed as active; the % refers to the signal ratio)
In short: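 Cells (CRE-bla HEK 293T, DMEM with 10% dialyzed FBS and 25 mM HEPES) are seeded and incubated 18 h. Compounds are added with NKH477 agonist at 0.25 uM final for 3 h, then FRET substrate for 2 h.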

[15] = target: Beta-2 adrenergic receptor (Homo sapiens) (UniProt P07550); test: Adrenergic beta2 receptor (ADRB2) small molecule antagonists, cell-based qHTS assay (AID 1963592); note: series mostly up to about 92 µM; nearly all actives have a fitted effect of over 50% in size
In short: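 Assay format: CHO-ADRB2 cells, 18-20hr seeding at 37C/5% CO2, then compound plus 1nM isoproterenol agonist mix for 0.5hr RT. Homogeneous time-resolved fluorescence cAMP detection after 1hr, expressed as 665/615 nm ratio.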

[16] = target: Beta-2 adrenergic receptor (Homo sapiens) (UniProt P07550); test: Adrenergic beta2 receptor (ADRB2) small molecule agonists, cell-based qHTS assay (AID 1963593);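 note: CHO cells stably overexpressing human ADRB2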
In short: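 CHO cells stably over-expressing ADRB2 were plated overnight at 37C, then dosed with compounds plus a stimulation mix containing 100uM IBMX and 25uM Ro-20-1724 for 0.5hr at room temperature. cAMP was measured by HTRF competition, 1hr.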

[17] = target: D(2) dopamine receptor (Homo sapiens) (UniProt P14416); test: Dopamine D2 receptor (DRD2) small molecule agonists, cell-based qHTS assay (AID 1963594); note: nearly all actives have a fitted effect of over 35% in size
In short: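 HEK293 cells stably expressing DRD2 were cultured 24 h at 37 C, then given Ro20-1724 (0.1 mM final) and compounds for 10 min at room temperature. NKH477 (200nM) was then added for 30 min. cAMP was read by HTRF.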

[18] = target: D(2) dopamine receptor (Homo sapiens) (UniProt P14416); test: Dopamine D2 receptor (DRD2) small molecule antagonists, cell-based qHTS assay (AID 1963595; active = well fitted inhibition curve with a large enough effect in the signal ratio in the repeat runs, with a control signal flat; the % refers to the signal ratio)
In short: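 HEK293 cells stably expressing DRD2 were preincubated with 0.1 mM Ro20-1724, then with compound for 10 min at room temperature. Cells were stimulated with 200 nM NKH477 plus 12 nM quinpirole for 30 min, and cAMP was read by HTRF.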

[19] = p53 small molecule agonists, cell-based qHTS assay with human liver microsomes: qHTS cell viability counter screen (AID 1963579); note: nearly all actives have a fitted effect of over 45% in size; note: potency is the fitted concentration of half-maximal effect
In short: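 After the 460/530 nm beta-lactamase read, CellTiter-Glo was added to the same wells and luminescence measured after 30 min at room temperature, giving viability of p53RE-bla cells treated 16 h with compounds plus microsomes and NADPH.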

[20] = target: Muscarinic acetylcholine receptor M1 (Homo sapiens) (UniProt P11229); test: Cholinergic receptor muscarinic 1 (CHRM1) small molecule antagonists, cell-based qHTS assay (AID 1963588); note: nearly all actives have a fitted effect of over 40% in size
In short: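 Compounds were tested at 15 concentrations in three independent runs. Dye-loaded CHRM1-CHO cells were exposed 5 min at room temperature before stimulation by acetylcholine added at 50nM. Intracellular calcium was read kinetically on FDSS for 3 min.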

Measured: Potency

D(2) dopamine receptor (Homo sapiens), sequence (P14416 whole entry, looked up): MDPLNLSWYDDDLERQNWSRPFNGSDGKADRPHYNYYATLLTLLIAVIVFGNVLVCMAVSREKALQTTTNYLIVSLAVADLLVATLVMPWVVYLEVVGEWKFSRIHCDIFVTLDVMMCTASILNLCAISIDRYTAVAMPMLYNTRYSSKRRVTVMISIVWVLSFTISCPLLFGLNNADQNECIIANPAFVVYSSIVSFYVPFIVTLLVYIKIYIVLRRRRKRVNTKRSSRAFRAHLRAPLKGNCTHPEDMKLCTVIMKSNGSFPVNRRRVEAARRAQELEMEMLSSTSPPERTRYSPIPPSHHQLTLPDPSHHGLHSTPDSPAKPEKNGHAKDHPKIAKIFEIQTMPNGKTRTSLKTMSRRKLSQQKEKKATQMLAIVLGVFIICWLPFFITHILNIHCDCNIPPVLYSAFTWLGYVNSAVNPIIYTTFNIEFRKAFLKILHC
5-hydroxytryptamine receptor 2A (Homo sapiens), sequence (P28223 whole entry, looked up): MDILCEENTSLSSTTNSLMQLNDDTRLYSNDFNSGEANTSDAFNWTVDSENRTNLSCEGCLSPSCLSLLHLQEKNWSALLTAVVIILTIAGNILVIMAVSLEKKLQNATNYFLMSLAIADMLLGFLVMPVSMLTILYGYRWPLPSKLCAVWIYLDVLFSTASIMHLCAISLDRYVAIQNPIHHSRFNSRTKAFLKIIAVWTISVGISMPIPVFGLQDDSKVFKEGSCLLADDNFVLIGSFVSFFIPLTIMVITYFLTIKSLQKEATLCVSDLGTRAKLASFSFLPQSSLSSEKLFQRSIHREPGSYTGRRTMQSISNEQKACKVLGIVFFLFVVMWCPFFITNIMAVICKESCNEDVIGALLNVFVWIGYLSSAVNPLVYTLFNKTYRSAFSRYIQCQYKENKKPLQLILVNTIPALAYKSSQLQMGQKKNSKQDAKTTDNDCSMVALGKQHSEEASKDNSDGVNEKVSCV
Muscarinic acetylcholine receptor M1 (Homo sapiens), sequence (P11229 whole entry, looked up): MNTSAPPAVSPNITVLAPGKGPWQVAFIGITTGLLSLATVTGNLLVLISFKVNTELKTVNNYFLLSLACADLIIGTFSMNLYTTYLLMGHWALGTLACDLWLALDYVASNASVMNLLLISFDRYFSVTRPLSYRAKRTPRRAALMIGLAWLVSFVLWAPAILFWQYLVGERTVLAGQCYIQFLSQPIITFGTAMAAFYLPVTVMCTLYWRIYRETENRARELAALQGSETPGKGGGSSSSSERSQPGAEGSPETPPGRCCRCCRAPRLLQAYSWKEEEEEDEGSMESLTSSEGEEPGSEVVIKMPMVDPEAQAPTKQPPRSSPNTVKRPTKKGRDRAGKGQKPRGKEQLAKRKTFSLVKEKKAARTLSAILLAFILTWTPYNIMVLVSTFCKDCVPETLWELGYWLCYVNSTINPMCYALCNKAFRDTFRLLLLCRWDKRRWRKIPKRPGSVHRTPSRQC
Gonadotropin-releasing hormone receptor (Homo sapiens), sequence (P30968 whole entry, looked up): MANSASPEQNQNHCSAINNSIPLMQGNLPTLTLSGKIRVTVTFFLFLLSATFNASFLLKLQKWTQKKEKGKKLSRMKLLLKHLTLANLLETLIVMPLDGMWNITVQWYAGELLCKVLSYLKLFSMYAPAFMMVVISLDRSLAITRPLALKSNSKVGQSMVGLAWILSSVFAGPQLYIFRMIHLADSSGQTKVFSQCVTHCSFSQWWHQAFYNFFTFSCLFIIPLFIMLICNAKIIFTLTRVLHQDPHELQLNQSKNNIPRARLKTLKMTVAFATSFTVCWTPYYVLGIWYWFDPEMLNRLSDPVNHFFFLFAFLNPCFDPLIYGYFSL
Beta-2 adrenergic receptor (Homo sapiens), sequence (P07550 whole entry, looked up): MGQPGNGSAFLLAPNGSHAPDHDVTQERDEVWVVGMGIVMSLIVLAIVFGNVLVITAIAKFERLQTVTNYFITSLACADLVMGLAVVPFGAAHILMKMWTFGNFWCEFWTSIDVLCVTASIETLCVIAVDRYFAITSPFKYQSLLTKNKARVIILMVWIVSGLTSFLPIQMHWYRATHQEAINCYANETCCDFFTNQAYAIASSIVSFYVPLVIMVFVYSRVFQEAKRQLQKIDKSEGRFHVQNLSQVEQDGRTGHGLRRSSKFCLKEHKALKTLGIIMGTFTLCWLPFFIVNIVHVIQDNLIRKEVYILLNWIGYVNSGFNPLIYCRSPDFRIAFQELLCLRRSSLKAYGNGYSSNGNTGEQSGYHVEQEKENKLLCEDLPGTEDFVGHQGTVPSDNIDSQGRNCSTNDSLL

N[C@@H](Cc1cc(I)c(Oc2cc(I)c(O)c(I)c2)c(I)c1)C(=O)O
not listed: [19] | [20]
inactive: all other assays above

CCCCC(CC)COC(=O)c1ccc(C(=O)OCC(CC)CCCC)cc1 (centres undefined)
not listed: [6]
inactive: all other assays above

C[C@]12CCC(=O)C=C1CC[C@@H]1[C@@H]2C(=O)C[C@@]2(C)[C@H]1CC[C@]2(O)C(=O)CO
408 nM (active) and inactive: [19]
not listed: [5] | [10] | [11] | [12] | [14] | [20]
inactive: all other assays above

OC[C@H]1O[C@@H](Oc2ccc(O)cc2)[C@H](O)[C@@H](O)[C@@H]1O
not listed: [3]
inactive: all other assays above

C[N+](C)(C)CCCCCC[N+](C)(C)C
not listed: [3]
inactive: all other assays above

O=C(O)Cn1c(=O)n(Cc2ccc(Br)cc2F)c(=O)c2ccc(Cl)cc21
not listed: [3]
inactive: all other assays above

CCCCCCCCCCCCc1ccccc1O
active: [1] 21.4 µM and 24.3 µM | [19] 18 µM and 20.4 µM | [8] 14.3 µM and 18.2 µM
not listed: [6] | [9] | [13] | [14] | [16]
inactive: all other assays above

C[C@@H](O)[C@H]1C(=O)N2C(C(=O)O)=C(S[C@@H]3CN[C@H](C(=O)N(C)C)C3)[C@H](C)[C@H]12
not listed: [6] | [7] | [10] | [11] | [12] | [16] | [20]
inactive: all other assays above

OCc1ccc(Cl)cc1Cl
not listed: [4]
inactive: all other assays above

Cc1ccc(S(=O)(=O)N=C=O)cc1
not listed: [3] | [16]
inactive: all other assays above

c1ccc2[nH]c(-c3cscn3)nc2c1
active: [2] 27.3 µM and 6.68 µM
not listed: [5] | [6] | [9] | [10] | [11] | [12] | [15] | [20]
inactive: all other assays above

O=c1cc[nH]c(=S)[nH]1
inactive and 793 nM (active): [19]
not listed: [3] | [11] | [16]
inactive: all other assays above

O=C(c1cc(O)c(O)c(O)c1)c1ccc(O)c(O)c1O
not listed: [6] | [9] | [11] | [15] | [16] | [19]
inactive: all other assays above

C[C@]12C=CC(=O)C=C1CC[C@@H]1[C@@H]2C(=O)C[C@@]2(C)[C@H]1CC[C@]2(O)C(=O)CO
not listed: [3] | [10] | [11] | [12] | [14] | [18] | [20]
inactive: all other assays above
